From PubChem BioAssay
The list is not random: actives were taken first. Their share in the collection is about 1.6%.
MLLE-PAM2 inh = blocks PAM2 peptide binding to the PABP1 MLLE domain; P11940; GST-MLLE / FITC-PAM2 fluorescence polarization; inhibition, % at 20 µM; 0.36% of 360,000 active; AID 588489; in the data active = inhibition above about 35%, passing the limit was not always enough;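 note: plate controls were DMSO wells with GST-MLLE for no effect and wells lacking GST-MLLE protein for full effect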
PERK inh = blocks human PERK kinase | Q9NZJ5 | CHO PERK-DD fusion, SEAP luminescence translation reporter | inhibition, % at 5.6 µM | 0.17% of 220,000 active;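 active = inhibition above the mean inhibition of all tested compounds plus 3 SD, set separately per screening campaign, cut at about 2.9% in these data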;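 note: PERK kinase domain activated by AP20187 dimerizer at 100 nM; 0% = DMSO with dimerizer and 100% = rapamycin at 8.4 µM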
PABP polyA inh = PABP-poly(A) binding inhibition. P11940. PABP-poly(A) RNA binding, fluorescence polarization. inhibition, % at 35 µM. 1% of 290,000 active. AID 2014;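 note: calls also rest on retests at 20 µM and on dose response follow-up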
eIF4H inh = inhibitors of RNA binding by human eIF4H | Q15056 | eIF4H fluorescence polarization binding assay | inhibition, % at 35 µM | 0.94% of 290,000 active | AID 2012;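 note: calls also rest on retests at 20 µM and on dose response follow-up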
eIF4E 4G PPI = inhibitors of eIF4E and eIF4G interaction in translation initiation; 0.37% of 220,000 active; AID 782; inhibition, % at 21.7 µM; P63073+Q04637; TR-FRET eIF4E-eIF4GI(517-606) binding, 2 h;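 active = inhibition above about 30%, limit read from the data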;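 note: 0% = full FRET control wells and 100% = background wells lacking eIF4GI fragment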
* marks the source's active call; other numbers are inactive results; [ ] = dose if it differs, or a comment. Unless noted, the rule behind the calls is not given here.

Screening CCOC(=O)C1CCN(CC(C)(C)NS(=O)(=O)c2ccccc2)CC1 returned MLLE-PAM2 inh 2, PABP polyA inh 19 and eIF4H inh 3.
`COc1ccc(-c2nnc3n2N=C(C)CS3)cc1` gave MLLE-PAM2 inh -33, PERK inh -1, PABP polyA inh -2, eIF4H inh -6 and eIF4E 4G PPI -1.
`CCOC(CCc1c(C)nc(NC(C)=O)[nH]c1=O)OCC` gave MLLE-PAM2 inh 5, PERK inh 3.1*, PABP polyA inh -4, eIF4H inh -6 and eIF4E 4G PPI 4.
CCC1CC(C)(C(=O)Nc2ccc(S(N)(=O)=O)cc2)OC1=O (stereo unspecified) was read as MLLE-PAM2 inh 5, PERK inh 2.9*, PABP polyA inh 12, eIF4H inh -3 and eIF4E 4G PPI 2.
O=C1c2ccccc2C(=O)N1CC1=CCS(=O)(=O)C1 was read as MLLE-PAM2 inh 39*, PERK inh 0, PABP polyA inh -3, eIF4H inh -7 and eIF4E 4G PPI -1.
O=c1c2ccccc2nc(-c2ccco2)n1/N=C/c1ccco1 was read as MLLE-PAM2 inh 6, PERK inh -1, PABP polyA inh 91*, eIF4H inh 97* and eIF4E 4G PPI 0.
`COC(=O)CSc1[nH]c2ccccc2c1[N+](=O)[O-]` gave MLLE-PAM2 inh 39*, PERK inh 1, PABP polyA inh -4, eIF4H inh -4 and eIF4E 4G PPI -9.
For O=C(NCc1cccc2[nH]ccc12)C1CCC(=O)N(CCc2ccc(Cl)cc2)C1 (stereo unspecified) the results were MLLE-PAM2 inh 2, PABP polyA inh 8 and eIF4H inh -6.
Screening CN1N=C(N)c2cn(C3OC(COP(=O)(O)O)C(O)C3O)c3ncnc1c23 (stereo unspecified) returned MLLE-PAM2 inh 51*.
For CN(C)S(=O)(=O)c1ccc(NC(=O)CSc2nnc(-c3ccco3)o2)cc1 the results were MLLE-PAM2 inh -2.
CC(C)[C@@H]1C=C(C(=O)O)O[C@H](OCCCCO)C1 was read as MLLE-PAM2 inh 3, PABP polyA inh 4, eIF4H inh -3 and eIF4E 4G PPI 97*.
`Cc1ccc(S(=O)(=O)/C(C#N)=C/c2c(N3CCN(C)CC3)nc3c(C)cccn3c2=O)cc1` gave MLLE-PAM2 inh -7, PERK inh -1, PABP polyA inh 29, eIF4H inh 52* and eIF4E 4G PPI 7.
`C/C=C/C=C/C(=O)N1CC2(CC(c3cccc(NC(=O)/C=C/C)c3)=NO2)C[C@@H]1C(N)=O` (stereo partly specified) gave MLLE-PAM2 inh -11, PABP polyA inh -1, eIF4H inh 2 and eIF4E 4G PPI -1.
Screening COc1ccc(S(=O)(=O)N2CCC(C(=O)N[C@@H](C)C(=O)N3CCCC3)CC2)cc1 returned MLLE-PAM2 inh 0.
Screening Cc1ccc(-n2ccnc(SCC(=O)NC3CCCCC3)c2=O)cc1F returned MLLE-PAM2 inh 41*.
COc1ccc(CCNC(=O)CSc2nnc(-c3ccco3)c(-c3ccco3)n2)cc1OC was read as PABP polyA inh 48* and eIF4H inh 84*.
Screening N#Cc1cc2c(=O)n3ccccc3nc2n(Cc2ccco2)c1=NC(=O)c1ccco1 returned MLLE-PAM2 inh 41*, PERK inh 0, PABP polyA inh 8, eIF4H inh inconclusive and eIF4E 4G PPI 9.
For CC1=NC(=O)C(N=Nc2cccc(C(=O)O)c2)N1c1ccccc1 (stereo unspecified) the results were MLLE-PAM2 inh -111, PERK inh 1, PABP polyA inh 65*, eIF4H inh 13* and eIF4E 4G PPI -8.
For CN(C)c1ccc(/C=N/NC(=O)c2ccc3nc[nH]c3c2)cc1 the results were MLLE-PAM2 inh -12, PERK inh 0, PABP polyA inh -8, eIF4H inh -14 and eIF4E 4G PPI 11.
Screening O=C1CCCN1CC1CCCN(Cc2nc(COc3ccccc3)no2)C1 (stereo unspecified) returned MLLE-PAM2 inh 7, PERK inh 0, PABP polyA inh 9, eIF4H inh -7 and eIF4E 4G PPI 0.
`Nc1c(-c2ccccc2)c(CN2CCOCC2)nn1-c1ccccc1` gave MLLE-PAM2 inh -6, PERK inh 0, PABP polyA inh 9, eIF4H inh 4 and eIF4E 4G PPI 4.
CCn1c(O)c(N=NC(=O)CNc2cccc(C)c2)c2ccccc21 was read as MLLE-PAM2 inh 5, PERK inh 0, PABP polyA inh 6, eIF4H inh -6 and eIF4E 4G PPI -4.
Screening NC(=O)C1CCN(c2nc(-c3ccc(Br)cc3)cs2)CC1 returned MLLE-PAM2 inh 3, PERK inh 0, PABP polyA inh -6, eIF4H inh 1 and eIF4E 4G PPI 15.
Nn1c(SCc2ccccc2F)nnc1-c1ccccn1 was read as MLLE-PAM2 inh -8, PERK inh -1, PABP polyA inh 61*, eIF4H inh 4.1* and eIF4E 4G PPI -3.
`Cc1cccc(CN2CCc3c([nH]c4ccccc34)C2CC(C)C)n1` (stereo unspecified) gave MLLE-PAM2 inh -8, PABP polyA inh 2 and eIF4H inh 8.
Screening COC(=O)C(C)N1C(=O)S/C(=C/c2cc(C)n(-c3ccccn3)c2C)C1=O (stereo unspecified) returned MLLE-PAM2 inh -7, PERK inh -1, PABP polyA inh 75*, eIF4H inh 83* and eIF4E 4G PPI 3.
`Oc1ccc(C=Nc2cccc3ncccc23)c(O)c1` gave MLLE-PAM2 inh 23, PERK inh -1, PABP polyA inh 33*, eIF4H inh 58 and eIF4E 4G PPI 5.
For Cc1c(CCC(=O)NCCCN2CCCC2=O)c(=O)oc2cc(O)ccc12 the results were MLLE-PAM2 inh -2, PABP polyA inh 19 and eIF4H inh -9.
Screening CCCCNC(=O)c1cccc(NC(=O)C(=O)c2ccccc2NC(C)=O)c1 returned MLLE-PAM2 inh -8, PERK inh -2, PABP polyA inh 0, eIF4H inh -10 and eIF4E 4G PPI 0.
Screening C/C=C/Cn1c(Br)nc2c1c(=O)n(C)c(=O)n2C returned MLLE-PAM2 inh 1, PERK inh 0, PABP polyA inh -6, eIF4H inh -5 and eIF4E 4G PPI -1.
Screening COc1ccccc1C1c2[nH]c3ccccc3c2CCN1Cc1ccc(NC(C)=O)s1 (stereo unspecified) returned MLLE-PAM2 inh 7, PERK inh -2, PABP polyA inh 1, eIF4H inh 1 and eIF4E 4G PPI 89*.
O=c1ccsn1Cc1ccccc1 was read as MLLE-PAM2 inh 16, PERK inh 1, PABP polyA inh -5, eIF4H inh -4 and eIF4E 4G PPI 18.
Screening COc1ccc(C(=O)N=c2c(C#N)cc3c(=O)n4cccc(C)c4nc3n2Cc2ccco2)cc1 returned PERK inh 0, PABP polyA inh 35, eIF4H inh 22 and eIF4E 4G PPI 0.
COc1ccc(Cn2c3nc4ccccc4nc3c3c(=O)n(Cc4ccco4)c(C)nc32)cc1 was read as PABP polyA inh 36* and eIF4H inh 54*.
